Assay [1] can be described thus: qHTS assay for identifying genotoxic compounds that show differential cytotoxicity against isogenic chicken DT40 cell lines with known DNA damage response pathways - wild type cell line (AID 743012). Also: nearly all actives have a fitted effect of over 60% in size. Also: potency is read from the fitted curve at half-maximal effect. The method in brief:
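First, wild type DT40 cells were plated at 300 per well and equilibrated about 0.5 h at 37 C/5% CO2. Next, compounds in DMSO were added and exposure lasted 40 h. Finally, CellTiter-Glo was added for 30 min at room temperature and luminescence recorded.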
A general note: In qHTS, concentration-response curves come from the screen itself.

A short description of assay [2]: qHTS assay for identifying genotoxic compounds that show differential cytotoxicity against isogenic chicken DT40 cell lines with known DNA damage response pathways - Rev3 mutant cell line (AID 743014). Also: nearly all actives have a fitted effect of over 55% in size. Also: potency is read from the fitted curve at half-maximal effect.
Assay [3] in a line: qHTS assay for identifying genotoxic compounds that show differential cytotoxicity against isogenic chicken DT40 cell lines with known DNA damage response pathways - Rad54/Ku70 mutant cell line (AID 743015). Also: nearly all actives have a fitted effect of over 60% in size. Also: potency is read from the fitted curve at half-maximal effect.
Assay [4] is described as follows: qHTS assay to identify small molecule antagonists of the androgen receptor (AR) signaling pathway - cell viability counter screen (AID 743033; also: nearly all actives have a fitted effect of over 45% in size).
The target in assay [5] is Androgen receptor (Homo sapiens) (UniProt P10275). Kind of assay: qHTS assay to identify small molecule antagonists of the androgen receptor (AR) signaling pathway (AID 743035; active = well fitted inhibition curve with a large enough effect in the signal ratio in the repeat runs, not every such curve was filed as active; the % refers to the signal ratio). Summed up: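 Beta-lactamase FRET read (2 h RT incubation with LiveBLAzer B/G) following 16 h of compound plus R1881 treatment of AR-UAS-bla HEK293 cells, which had been pre-incubated 4 h at 37C.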
Chain of Androgen receptor (Homo sapiens) (P10275 whole entry, looked up): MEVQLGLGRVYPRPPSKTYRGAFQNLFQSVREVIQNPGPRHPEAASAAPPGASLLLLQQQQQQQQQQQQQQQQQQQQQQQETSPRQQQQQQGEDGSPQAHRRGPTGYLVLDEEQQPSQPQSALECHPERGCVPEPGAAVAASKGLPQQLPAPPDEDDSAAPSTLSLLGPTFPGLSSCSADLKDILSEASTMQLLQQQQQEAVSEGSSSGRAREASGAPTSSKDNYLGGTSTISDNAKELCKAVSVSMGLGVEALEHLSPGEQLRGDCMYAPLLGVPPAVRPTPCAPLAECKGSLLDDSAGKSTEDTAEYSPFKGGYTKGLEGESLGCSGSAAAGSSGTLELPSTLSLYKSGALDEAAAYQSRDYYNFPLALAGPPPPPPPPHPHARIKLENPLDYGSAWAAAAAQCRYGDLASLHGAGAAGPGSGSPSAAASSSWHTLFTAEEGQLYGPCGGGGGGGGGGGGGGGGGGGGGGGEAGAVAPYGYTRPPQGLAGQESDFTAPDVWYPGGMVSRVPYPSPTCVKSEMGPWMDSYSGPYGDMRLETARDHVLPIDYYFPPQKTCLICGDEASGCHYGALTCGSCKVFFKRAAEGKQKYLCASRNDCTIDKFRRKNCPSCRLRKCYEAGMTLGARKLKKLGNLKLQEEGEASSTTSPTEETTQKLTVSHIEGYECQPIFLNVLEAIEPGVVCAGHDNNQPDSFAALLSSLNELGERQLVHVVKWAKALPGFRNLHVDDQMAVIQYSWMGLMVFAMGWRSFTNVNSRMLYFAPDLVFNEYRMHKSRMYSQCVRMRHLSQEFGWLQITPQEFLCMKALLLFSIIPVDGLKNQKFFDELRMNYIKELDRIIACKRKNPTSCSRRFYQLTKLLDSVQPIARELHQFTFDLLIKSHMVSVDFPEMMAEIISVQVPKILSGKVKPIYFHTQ

Assay [6] shares this target. In words: qHTS assay to identify small molecule agonists of the androgen receptor (AR) signaling pathway (AID 743036; active = well fitted activation curve with a large enough effect in the signal ratio in the repeat runs, with a control signal flat, not every such curve was filed as active; the % refers to the signal ratio). The method in brief:
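AR-bla HEK293 cells, 2,000/well; 4 h preincubation 37C/5% CO2; compound (DMSO) 16 h at 37C; LiveBLAzer B/G FRET substrate 2 h RT; fluorescence intensity read-out.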

Assay [7] shares this target. Kind of assay: qHTS assay to identify small molecule agonists of the androgen receptor (AR) signaling pathway using the MDA cell line (AID 743040; also: nearly all actives have a fitted effect of over 20% in size). The conditions noted are these: MDA-kb2 AR-luc cells, MMTV luciferase, 16 h; activity change: at 70.3 µM (top of the series), stronger effect = higher value. The method in brief: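 MDA-kb2 breast carcinoma cells carrying MMTV-luciferase (responsive to AR and GR), plated 5 h then treated 16 h with compounds at 37C, 0% CO2. Read-out was ONE-Glo luminescence after 30 min at room temperature.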

Assay [8] in a line: qHTS assay to identify small molecule antagonists of the androgen receptor (AR) signaling pathway using the MDA cell line - cell viability counter screen (AID 743041; also: nearly all actives have a fitted effect of over 45% in size). Summed up:
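MDA-kb2 AR-luc cells (MMTV-luciferase, AR/GR responsive) treated with compounds plus R1881 agonist for 16 h at 37C. CellTiter-Fluor added at 15.5 h; fluorescence read after 30 min in the same wells.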

Assay [9] deals with Androgen receptor (Homo sapiens) (UniProt P10275). In words: qHTS assay to identify small molecule antagonists of the androgen receptor (AR) signaling pathway using the MDA cell line (AID 743042; also: nearly all actives have a fitted effect of over 55% in size). The method in brief:
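MDA-kb2 breast carcinoma cells carrying MMTV-luciferase (AR/GR responsive) were co-treated with compounds and the agonist R1881 for 16 h at 37C. Inhibition read as ONE-Glo luminescence; CellTiter-Fluor fluorescence measured in parallel for cytotoxicity.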

A short description of assay [10]: qHTS assay to identify small molecule antagonists of the thyroid receptor (TR) signaling pathway - cell viability counter screen (AID 743064). Also: nearly all actives have a fitted effect of over 50% in size. Also: potency is read from the fitted curve at half-maximal effect. The method in brief: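 GH3.TRE-Luc cells, 4 h pre-plating; cpd + T3 1 nM final; 37 °C 23.5 h; CellTiter-Fluor 30 min; fluorescence read.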
Assay [11] is described as follows: qHTS assay to identify small molecule antagonists of the thyroid receptor (TR) signaling pathway (AID 743065). Also: nearly all actives have a fitted effect of over 55% in size. Also: potency is read from the fitted curve at half-maximal effect. Summed up:
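GH3.TRE-Luc rat pituitary cells (two TREs driving luciferase) were dosed with compound, then stimulated with 1 nM T3 (final) for 23.5 h at 37 C. ONE-Glo luminescence was the read-out, with CellTiter-Fluor fluorescence as the cytotoxicity counter-screen.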

Assay [12] deals with thyroid hormone receptor (rat, GH3 cells). Kind of assay: qHTS assay to identify small molecule agonists of the thyroid receptor (TR) signaling pathway (AID 743066; calls by dose curve).
In assay [13] the target is Estrogen receptor (Homo sapiens) (UniProt P03372). Kind of assay: qHTS assay to identify small molecule agonists of the estrogen receptor alpha (ER-alpha) signaling pathway (AID 743075; calls by dose curve).
Chain of Estrogen receptor (Homo sapiens) (P03372 whole entry, looked up): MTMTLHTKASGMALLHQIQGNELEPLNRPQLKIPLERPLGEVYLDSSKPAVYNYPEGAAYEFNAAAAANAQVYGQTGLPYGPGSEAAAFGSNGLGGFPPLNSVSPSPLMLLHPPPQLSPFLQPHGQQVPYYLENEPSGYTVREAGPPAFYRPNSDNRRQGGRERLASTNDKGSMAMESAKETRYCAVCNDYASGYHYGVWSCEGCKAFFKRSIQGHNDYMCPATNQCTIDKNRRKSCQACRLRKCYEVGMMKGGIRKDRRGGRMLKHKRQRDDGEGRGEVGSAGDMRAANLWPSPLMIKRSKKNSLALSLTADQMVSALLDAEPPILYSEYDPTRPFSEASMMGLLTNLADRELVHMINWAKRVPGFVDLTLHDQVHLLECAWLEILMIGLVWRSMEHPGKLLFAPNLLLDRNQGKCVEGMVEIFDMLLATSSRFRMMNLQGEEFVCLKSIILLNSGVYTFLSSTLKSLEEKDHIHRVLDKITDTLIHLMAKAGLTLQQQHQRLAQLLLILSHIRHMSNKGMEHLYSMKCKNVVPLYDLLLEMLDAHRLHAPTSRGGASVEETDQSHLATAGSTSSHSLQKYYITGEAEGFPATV
The target is the same in assay [14]. In words: qHTS assay to identify small molecule agonists of the estrogen receptor alpha (ER-alpha) signaling pathway using the BG1 cell line (AID 743079). Also: nearly all actives have a fitted effect of over 20% in size.
A short description of assay [15]: qHTS assay to identify small molecule antagonists of the estrogen receptor alpha (ER-alpha) signaling pathway using the BG1 cell line (AID 743080; calls by dose curve;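 also: BG1 cells stimulated with 17beta-estradiol alongside compound; nearly all actives have a fitted effect of over 25% in size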). The method in brief: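 BG1-Luc-4E2 cells (endogenous full-length ER-alpha, 4xERE luciferase) hormone-starved 5 days in charcoal-stripped FBS, plated 4,000/well for 24 h, then compound plus 17beta-estradiol for 21.5 h at 37 C; ONE-Glo luminescence read.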

Assay [16] is described as follows: qHTS assay to identify small molecule antagonists of the estrogen receptor alpha (ER-alpha) signaling pathway using the BG1 cell line - cell viability counter screen (AID 743081).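 Also: compound given together with 17beta-estradiol as the ER stimulus; nearly all actives have a fitted effect of over 45% in size.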
The next assay has as its target Aromatase (Homo sapiens) (UniProt P11511). Kind of assay: qHTS assay to identify aromatase inhibitors (AID 743083). Also: nearly all actives have a fitted effect of over 55% in size.
The nature of assay [17]: qHTS assay to identify small molecule antagonists of the glucocorticoid receptor (GR) signaling pathway - cell viability counter screen (AID 720693). Also: nearly all actives have a fitted effect of over 55% in size.
The nature of assay [18]: qHTS assay to identify small molecule antagonists of the estrogen receptor alpha (ER-alpha) signaling pathway - cell viability counter screen (AID 743074; calls by dose curve;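 also: HEK293 cells carrying ER-alpha-UAS-bla reporter stimulated with 17beta-estradiol; nearly all actives have a fitted effect of over 45% in size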).
Assay [19] concerns the target Estrogen receptor (Homo sapiens) (UniProt P03372). In words: qHTS assay to identify small molecule antagonists of the estrogen receptor alpha (ER-alpha) signaling pathway (AID 743069; active = well fitted curve in the direction sought with a large enough effect in the signal ratio in the repeat runs, not every such curve was filed as active; the % refers to the signal ratio). Summed up:
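HEK293 ER-alpha-UAS-bla GripTite cells, held overnight in 2% charcoal-stripped FBS, 5,000 cells/well, preincubated 4 h, then compound plus 17beta-estradiol for 18 h at 37C. Beta-lactamase read by LiveBLAzer B/G FRET substrate, 2 h at room temperature.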

“And” between values parts separate entries of the source, which are not always exact repeats. Equal entries are not always repeated. Records with an inconclusive call do not appear. Some compounds were tested as several samples or in several runs, with calls that do not always agree. The source made the active and inactive calls. Unless noted, calls follow the shape of the dose curve; as a rule, active = well fitted curve in the direction sought with a large enough effect in the repeat runs; inconclusive = weak or mixed curves; inactive = no such curve, though single readings can be large; an effect the other way counts as inactive or inconclusive.

Chain of Aromatase (Homo sapiens) (P11511 whole entry, looked up): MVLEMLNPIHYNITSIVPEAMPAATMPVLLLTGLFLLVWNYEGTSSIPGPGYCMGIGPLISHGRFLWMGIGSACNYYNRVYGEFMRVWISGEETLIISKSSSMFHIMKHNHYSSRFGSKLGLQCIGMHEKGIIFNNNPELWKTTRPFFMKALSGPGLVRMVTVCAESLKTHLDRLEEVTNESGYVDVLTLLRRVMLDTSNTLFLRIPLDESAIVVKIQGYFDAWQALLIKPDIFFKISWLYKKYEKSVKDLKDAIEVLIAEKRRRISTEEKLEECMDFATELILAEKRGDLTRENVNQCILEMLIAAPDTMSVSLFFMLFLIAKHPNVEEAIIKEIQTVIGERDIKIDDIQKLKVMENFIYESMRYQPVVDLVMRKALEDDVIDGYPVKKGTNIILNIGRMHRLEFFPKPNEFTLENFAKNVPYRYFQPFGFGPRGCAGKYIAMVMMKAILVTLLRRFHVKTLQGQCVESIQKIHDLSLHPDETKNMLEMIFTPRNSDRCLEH

For the compound `COP(=O)(OC)OC`, the Potency result in assay [1], in assay [2], in assay [3], in assay [4], in assay [5] and in assay [6] was “inactive” each time. The Potency entry in assay [7], in assay [8], in assay [9], in assay [10], in [11] and in assay [12] was “inactive” in each case. Besides, the Potency result (in assay [13]; in [14]; in [15]; in assay [16]; with Aromatase (Homo sapiens)) was “inactive” each time.
Take `CC(C)(OOC(C)(C)c1ccccc1)c1ccccc1`: the Potency result in assay [17], in assay [5], in assay [6], in assay [7], in assay [9] and in assay [12] was “inactive” throughout. Also, the Potency result (in [18]; in assay [16]; in the assay with Aromatase (Homo sapiens)) was “inactive” in each case. In addition, the Potency result in [1] is “inactive and 54.5 µM (active)”; in assay [3] it was 30.6 µM (active); in assay [10], 42.7 µM (active); in [11], 53.7 µM (active) and 43.3 µM (active).
Regarding `c1ccc(NNc2ccccc2)cc1`, the Potency result in assay [17], in [8], in [10], in assay [12], in assay [18] and in assay [16] was “inactive” each time. Moreover, the Potency result is “inactive and 30.6 µM (active)” in assay [1]; 24.3 µM (active) in [2]; “inactive and 27.3 µM (active)” in assay [3]; 68.6 µM (active) in assay [11].
As to `Nc1ccncc1`, the Potency result in assay [1], in assay [2], in assay [3], in [4], in [5] and in [6] was “inactive” throughout. Further, the Potency entry in [7], in [9], in assay [10], in assay [11], in assay [12] and in assay [19] was “inactive” in each case. For the same compound, the Potency entry (in [18]; in assay [13]; in assay [14]; in [15]; in assay [16]; in the assay with Aromatase (Homo sapiens)) was “inactive” each time.
Consider `CN(C)c1ccc(C(=O)c2ccc(N(C)C)cc2)cc1`, for which the Potency entry (in assay [17]; in assay [12]; in assay [18]; in assay [16]; with Aromatase (Homo sapiens)) was “inactive” each time. The Potency in [1] is 1.52 µM (active) and 1.37 µM (active); in assay [2] it was 762 nM (active) and 969 nM (active); in assay [3], 1.35 µM (active) and 1.37 µM (active); in assay [10], 30.3 µM (active) and inactive; in assay [11], 5.39 µM (active) and 1.09 µM (active).
As for `c1ccc(N=Nc2ccccc2)cc1`, the Potency entry in assay [17], in assay [1], in [2], in assay [3], in [8] and in assay [10] was “inactive” in each case. Further, the Potency entry (in assay [11]; in assay [12]; in assay [18]; in assay [16]; in the assay with Aromatase (Homo sapiens)) was “inactive” throughout.
Turning to `C=CC(=O)OCCO`, the Potency entry in assay [2], in assay [4], in assay [10], in assay [11], in assay [12] and in [18] was “inactive” each time. Also, the Potency entry in [16] is “inactive”. Besides, in assay [3], the Potency entry is “inactive and 43.3 µM (active)”.
Turning to `CCN(N=O)C(N)=O`, the Potency result in [1], in assay [2], in assay [3], in assay [4], in assay [10] and in [11] was “inactive” throughout. For the same compound, the Potency entry in assay [12], in assay [18], in assay [13], in assay [14], in assay [15] and in assay [16] was “inactive” each time. Further, in the assay with Aromatase (Homo sapiens), the Potency result was “inactive”.
For `N#CC(Br)Br`, the Potency result in assay [1], in assay [2], in assay [3], in assay [10], in assay [11] and in assay [12] was “inactive” each time. Further, the Potency entry (in assay [18]; in [13]; in assay [14]; in assay [15]; in assay [16]; in the assay with Aromatase (Homo sapiens)) was “inactive” throughout.
With `CC(C)=CC1C(C(=O)OCc2coc(Cc3ccccc3)c2)C1(C)C` (centres undefined), the Potency entry in assay [1] is “inactive and 38.5 µM (active)”; in [2], “inactive and 54.4 µM (active)”; in [3], “inactive and 43.2 µM (active)”. The Potency entry in assay [8], in [10], in assay [12], in assay [18], in [13] and in assay [14] was “inactive” each time. Also, the Potency entry (in assay [15]; in assay [16]; in the assay with Aromatase (Homo sapiens)) was “inactive” throughout.
As to `c1ccc(P(c2ccccc2)c2ccccc2)cc1`, the Potency was 55.5 µM (active) and 61.1 µM (active) in assay [1]; 12.4 µM (active) and 61.1 µM (active) in assay [2]; 19.7 µM (active) and 54.5 µM (active) in [3]. Further, the Potency entry in assay [8], in assay [10], in assay [12], in [19], in assay [18] and in [13] was “inactive” in each case. Further, the Potency result (in [14]; in assay [15]; in [16]; with Aromatase (Homo sapiens)) was “inactive” in each case.
For the compound `CCC(CC)Nc1c([N+](=O)[O-])cc(C)c(C)c1[N+](=O)[O-]`, the Potency entry in [2], in [8], in assay [12], in assay [18] and in [16] was “inactive” throughout. In addition, the Potency result in assay [3] is “inactive and 54.4 µM (active)”.
Take `O=c1oc2ccccc2c(O)c1C(CC(O)c1ccc(-c2ccc(Br)cc2)cc1)c1ccccc1` (centres undefined): the Potency entry in [1], in assay [2], in [4], in [8], in assay [12] and in assay [18] was “inactive” throughout. Besides, the Potency result (in assay [13]; in assay [14]; in [15]; in assay [16]; with Aromatase (Homo sapiens)) was “inactive” each time. The Potency in assay [11] is 29.8 µM (active) and 57.9 µM (active).
As to `Nc1ccc(Cl)cc1N`, the Potency in assay [3] is 42.3 µM (active); in [10] it was 42 µM (active); in assay [11], 24.3 µM (active). The Potency result (in assay [8]; in assay [9]; in assay [12]; in assay [18]; in [16]; in the assay with Aromatase (Homo sapiens)) was “inactive” throughout.

The values are drawn from PubChem BioAssay (Tox21).
